Compounds with a hit are over-represented: about 6.8% of the library has one in this group of screens.
UCHL1 inh – inhibitors of human UCHL1 deubiquitinase. Ubiquitin carboxyl-terminal hydrolase isozyme L1 (Homo sapiens), P09936. purified UCHL1, Ub-rhodamine cleavage fluorescence. inhibition, % at 20 µM. actives 0.2% (n = 47,000). AID 1645859, 2021
USP28 inh – inhibitors of human USP28 deubiquitinase; Ubiquitin carboxyl-terminal hydrolase 28 (Homo sapiens), Q96RU2; purified USP28, Ub-rhodamine cleavage fluorescence, 30 min; inhibition, % at 25 µM; actives 3% (n = 47,000); AID 1645857, 2021
USP10 inh – inhibitors of human USP10 deubiquitinase | AID 1645856, 2021 | inhibition, % at 20 µM | Ubiquitin carboxyl-terminal hydrolase 10 (Homo sapiens), Q14694 | purified USP10, Ub-rhodamine fluorescence, 60 min | actives 1.1% (n = 47,000)
OTUD3 block – inhibitors of human OTUD3 deubiquitinase | inhibition, % at 25 µM | purified OTUD3, Ub-rhodamine fluorescence, 2 h | actives 0.7% (n = 47,000)
USP8 block – inhibitors of human USP8 deubiquitinase; inhibition, % at 20 µM; Ubiquitin carboxyl-terminal hydrolase 8 (Homo sapiens), P40818; actives 4.2% (n = 47,000); AID 1645853, 2021; purified USP8, Ub-rhodamine cleavage fluorescence, 30 min
Target sequence (P40818 whole entry, looked up): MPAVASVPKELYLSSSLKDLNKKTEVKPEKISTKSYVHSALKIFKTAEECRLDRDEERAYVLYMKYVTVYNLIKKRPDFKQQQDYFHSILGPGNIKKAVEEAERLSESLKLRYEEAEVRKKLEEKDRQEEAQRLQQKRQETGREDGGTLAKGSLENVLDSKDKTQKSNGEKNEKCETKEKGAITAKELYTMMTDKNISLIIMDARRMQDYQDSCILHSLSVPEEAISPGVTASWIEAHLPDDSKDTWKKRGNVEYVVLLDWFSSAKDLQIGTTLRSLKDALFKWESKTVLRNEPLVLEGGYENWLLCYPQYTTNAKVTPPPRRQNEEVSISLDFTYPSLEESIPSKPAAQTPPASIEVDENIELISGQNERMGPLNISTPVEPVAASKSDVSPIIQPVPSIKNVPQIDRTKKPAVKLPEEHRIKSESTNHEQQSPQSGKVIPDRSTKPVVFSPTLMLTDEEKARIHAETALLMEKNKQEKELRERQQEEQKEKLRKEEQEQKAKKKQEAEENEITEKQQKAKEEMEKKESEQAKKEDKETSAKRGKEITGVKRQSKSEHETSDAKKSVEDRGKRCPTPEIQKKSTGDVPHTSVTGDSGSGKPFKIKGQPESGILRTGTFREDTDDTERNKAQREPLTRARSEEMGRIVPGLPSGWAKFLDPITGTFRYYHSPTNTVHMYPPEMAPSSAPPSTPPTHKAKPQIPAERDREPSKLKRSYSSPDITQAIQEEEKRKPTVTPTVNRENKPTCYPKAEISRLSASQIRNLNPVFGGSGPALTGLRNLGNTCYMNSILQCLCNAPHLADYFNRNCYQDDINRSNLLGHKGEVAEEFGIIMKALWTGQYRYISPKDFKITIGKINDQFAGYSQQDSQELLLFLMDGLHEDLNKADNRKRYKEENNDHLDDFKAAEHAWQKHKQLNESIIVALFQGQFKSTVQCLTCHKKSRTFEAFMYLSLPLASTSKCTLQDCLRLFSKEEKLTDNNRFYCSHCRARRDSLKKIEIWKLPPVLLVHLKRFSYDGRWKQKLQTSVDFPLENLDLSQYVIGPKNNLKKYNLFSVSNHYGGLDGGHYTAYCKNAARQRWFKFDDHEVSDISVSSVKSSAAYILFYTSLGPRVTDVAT
USP7 block – inhibitors of human USP7 deubiquitinase; Ubiquitin carboxyl-terminal hydrolase 7 (Homo sapiens), Q93009; purified USP7, Ub-rhodamine cleavage fluorescence; inhibition, % at 20 µM; actives 0.3% (n = 47,000); AID 1645854, 2021
* = called active by the depositor; x = no result shown. Rule as the data show it: active = inhibition above about 30%; inactive = the rest.

SMILES | UCHL1 inh | USP28 inh | USP10 inh | OTUD3 block | USP8 block | USP7 block
O=C(Nc1ccc(OC(F)(F)F)cc1)Nc1ccc2ccccc2n1 | 0.5 | 10.5 | 0.2 | 23.9 | 21.4 | 6.9
CCCCNC(=O)c1cc2cn(C3CC3)cc2s1 | -7.0 | -20.7 | -4.5 | -28.3 | 78.3* | -24.3
COc1cccc(Cn2nc3n(CC(C)C)c(=O)c4ccc(C(=O)NCC(C)C)cc4n3c2=O)c1 | 0.4 | 29.2 | 8.4 | 36.4* | 8.7 | 4.7
CCCc1nc(C2CN(C(=O)c3ccc(=O)n(C)c3)CCO2)n[nH]1 (centres undefined) | 3.9 | 5.9 | 0.0 | 11.6 | 1.3 | 0.7
CCN1CCC2(CC1)N=C(c1ccccc1)CC(c1cccc(OC)c1O)N2 (centres undefined) | 0.4 | -2.1 | -8.0 | -5.1 | 59.6* | -1.3
COc1ccc(C2CC(=O)c3c(oc(C(=O)OC(C)C)c3C)C2)cc1OC (centres undefined) | 0.2 | -3.1 | -0.7 | -1.4 | -1.2 | -21.8
CCC1CCCCN1S(=O)(=O)c1ccc(C(=O)Nc2ccc(S(N)(=O)=O)cc2)cc1 (centres undefined) | 2.9 | 35.0* | 20.4 | 13.4 | 8.9 | -28.6
Cc1cccc(NC(=O)CSc2nnc(-c3n[nH]c4c3CCC4)n2N)c1C | -1.4 | 8.7 | 19.7 | 10.5 | 50.6* | 9.1
CC(c1ccccc1)n1c(-c2ccc(F)cc2)nc2c(c(=O)c3ccccc3n2C)c1=O (centres undefined) | 0.3 | 12.7 | -2.7 | 10.4 | 31.6* | 8.4
CC(=O)N1CCc2cc(S(=O)(=O)NC(Cc3ccccc3)C(=O)NCc3ccc4c(c3)OCO4)ccc21 (centres undefined) | 5.7 | 52.2* | 10.9 | 17.2 | 12.7 | 3.3
O=c1[nH]c2c(cc1CNc1ccc(Cl)cc1)c(-c1cccc(F)c1)nn2-c1ccccc1 | -1.3 | -16.4 | 4.9 | -7.5 | -8.7 | 14.4
O=c1[nH]c2c(cnn2Cc2ccccc2)c(O)c1-c1nc(-c2ccccc2F)no1 | -4.0 | -8.7 | -0.1 | -1.1 | 5.7 | 0.0
COCCNC(=O)C1CCCN1C(=O)c1cccc(NC(=O)c2cccc(F)c2)c1 (centres undefined) | 0.6 | -2.9 | -0.5 | -2.4 | 4.4 | -4.2
Cc1ccc(CNCc2cc3c(-c4ccc(F)cc4)nn(-c4ccccc4)c3[nH]c2=O)cc1 | -45.4 | -32.4 | -5.3 | -25.1 | 44.9* | -18.8
Cc1c(Cl)cccc1NC(=O)Cn1cc(C(=O)C2CC2)c2ccccc21 | 3.5 | -5.4 | 48.9* | -4.1 | 86.5* | 35.7*
CCOC(=O)c1cnn(-c2nc3ccccc3s2)c1N=CN(C)C | 2.8 | 68.6* | 4.1 | 9.0 | 11.1 | 3.6
c1cncc(-c2nc(Nc3ccc4c(c3)OCCO4)c3ccccc3n2)c1 | 5.0 | 43.7* | -0.9 | 9.8 | 28.3 | 9.8
COc1ccc(CNC(=O)c2cc(-c3ccccn3)n[nH]2)cc1 | 0.4 | -9.5 | -1.6 | -1.2 | -1.1 | 4.2
c1ccc2c(N3CCCC3)nnc(-c3nc(C4CC4)no3)c2c1 | 1.4 | 28.0 | 3.7 | 3.0 | -0.6 | -13.7
Cc1cc(C2CN(C(=O)c3cc(-c4cccnc4)n[nH]3)CCO2)ccn1 (centres undefined) | 0.6 | -4.1 | 4.6 | 0.0 | 0.0 | 2.0
CCOC(=O)c1noc2ncnc(NCc3cccc(OC)c3)c12 | -1.4 | 0.6 | 2.6 | 3.8 | 69.7* | -4.4
Cc1ccnc(NC(=O)c2ccn(COc3ccc(F)cc3)n2)c1 | 3.2 | 13.5 | 0.4 | 2.8 | 9.9 | 4.0
O=C(NC1CCCC1)N1C2CCC(O)(CC2)C1CN1CCOCC1 (centres undefined) | 2.3 | 7.4 | 2.3 | 12.4 | 9.6 | 6.7
COc1ccc(S(=O)(=O)N2CCCC2)cc1C(=O)NCc1ccc2c(c1)OCO2 | 2.8 | 34.8* | 2.2 | 9.2 | 3.5 | 2.8
CCn1ncc(CN(C)C(=O)Nc2ccc(Cl)cc2)c1C | -0.8 | 9.0 | -0.3 | 8.9 | 17.4 | -3.6
SMILES | UCHL1 inh | USP28 inh | USP10 inh | OTUD3 block | USP8 block | USP7 block
O=c1[nH]c(C2CCN(S(=O)(=O)c3ccc(S(=O)(=O)NC4CC4)cc3)CC2)nc2c1nnn2Cc1cccc(Cl)c1 | 8.3 | 37.9* | 31.8* | 2.1 | 14.2 | 7.8
Cc1ccc(NC(=O)c2cc3c(s2)CCC3)cc1 | 17.4 | 37.1* | 13.8 | 11.9 | 48.7* | -3.8
COC(=O)c1cc(O)cc(OC)c1C(=O)c1c(O)c(Cl)c(C)c(Cl)c1O | -0.7 | 14.9 | 1.6 | 4.8 | 4.3 | 2.6
CCc1ccc(-n2c(=O)c3ccccc3n(CC(=O)NC3CCCC3)c2=O)cc1 | 3.0 | 31.1* | 9.4 | 25.7 | 4.6 | 6.9
COCCCN1CCS(=O)(=O)c2c(Cl)c(F)nc(Oc3ccc(C#N)cc3)c21 | 24.5 | 20.3 | 10.0 | -0.7 | 90.8* | x
O=C(Nc1ccc2c(c1)OCO2)c1cc(-c2cccnc2)n(-c2ccccc2)n1 | 5.2 | 78.7* | 8.3 | 9.4 | 22.5 | -16.1
COc1ccc(O)c(C(=O)OCc2cc(=O)oc3ccc4ccccc4c23)c1 | 1.2 | -12.6 | -3.6 | -31.8 | 36.7* | 1.6
Cc1cn[nH]c1C1CCCN(C(=O)CCc2nc3ccccc3[nH]2)C1 (centres undefined) | 8.2 | 5.0 | 1.8 | 6.1 | 8.9 | 10.6
COc1ccccc1-c1nc(-c2cn(-c3ccc(F)cc3)nn2)no1 | 7.9 | 12.9 | 33.3* | 8.3 | 89.3* | 20.3
Cc1ccc(CNC(=O)Cn2c(=O)n(-c3ccccc3)c3ncccc32)cc1 | 0.1 | 3.8 | 3.9 | 3.8 | 33.3* | 3.4
O=C(/C=C/c1cn(-c2ccccc2)nc1-c1cc2ccccc2o1)NCc1ccccc1F | -11.1 | -5.4 | -10.1 | -2.0 | 8.6 | -8.4
COc1ccc(Cn2c(SCc3ccc(C(=O)NCCc4ccccc4)cc3)nc3ccncc32)cc1 | -1.9 | 29.5 | 14.2 | 9.8 | -4.5 | 10.8
Cc1ccccc1Cn1cc(C(=O)Nc2ccccc2C(N)=O)ccc1=O | 1.2 | -1.3 | 15.3 | 4.4 | 12.3 | -3.9
N#Cc1ccc(NC(=O)Cc2csc3nc(-c4ccccc4)cn23)cc1 | 7.3 | 2.3 | -4.3 | -11.5 | 15.7 | -23.4
O=C(c1c2c(-c3ccncc3)ncnc2n2ccccc12)N1CCOCC1 | -80.2 | -25.3 | -2.3 | -20.2 | 33.0* | -88.0
O=C(/C=C/c1ccco1)Nc1nc2c(s1)COCC2 | -16.6 | -16.5 | -7.2 | -40.8 | -13.2 | -31.6
O=C1CC(c2ccccc2)S(=O)(=O)c2ccccc2N1Cc1ccccc1F (centres undefined) | 6.0 | 8.1 | 5.6 | 7.6 | 14.2 | 4.3

Screens (PubChem BioAssay)
